These results are taken from PubChem BioAssay.

Activity calls are given as the source filed them.

Assay [1] concerns PRMT1 (protein arginine N-methyltransferase 1). Put plainly: small molecules binding arginine methyltransferase PRMT1 – biochemical, small-molecule microarray, 635 nm fluorescence, primary screen (AID 1088).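 Further: binding of Prmt1 protein to compounds spotted on small-molecule microarray slides.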 Conditions: higher = more signal.
The nature of assay [2]: growth effects on S. cerevisiae YJM789 – YJM789 clinical isolate, OD600, 24 h, basal, primary screen (AID 1089).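 Further: growth of clinical yeast isolate S. cerevisiae YJM 789 seeded 1000 cells per well; test concentration not given here.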 Conditions: higher = more signal, called active from +8 up or from −8 down.
Assay [3] is described as follows: S. pombe growth modifiers, basal conditions – strain 972, OD600, 24 h, no modulator, primary screen (AID 1090).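 Further: basal condition with compound alone and no growth modifier present; test concentration not given here.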 As to conditions: S. pombe 972 growth, higher = more signal, called active from +8 up or from −8 down.
A short description of assay [4]: budding yeast growth modifiers under rapamycin – strain BY4716, OD600, 96 h, primary screen (AID 1091). Further: test concentration not given here. Conditions: S. cerevisiae BY4716 + rapamycin, higher = more signal, called active from +8 up or from −8 down.
Assay [5] deals with Torsin-1A-interacting protein 2 (Homo sapiens) (UniProt Q8NFQ8). Put plainly: small molecules binding lysate-expressed LULL1 – cell lysate, human LULL1 lysate, 635/667 nm fluorescence, primary screen (AID 1092).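 Further: probe is lysate of COS7 cells overexpressing human LULL1; score merges per-feature 667 nm fluorescence with signal-to-noise.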 Conditions: small-molecule microarray, hLULL1 lysate binding, 635 nm fluorescence; higher = more signal.
Sequence of Torsin-1A-interacting protein 2 (Homo sapiens) (Q8NFQ8 whole entry, looked up): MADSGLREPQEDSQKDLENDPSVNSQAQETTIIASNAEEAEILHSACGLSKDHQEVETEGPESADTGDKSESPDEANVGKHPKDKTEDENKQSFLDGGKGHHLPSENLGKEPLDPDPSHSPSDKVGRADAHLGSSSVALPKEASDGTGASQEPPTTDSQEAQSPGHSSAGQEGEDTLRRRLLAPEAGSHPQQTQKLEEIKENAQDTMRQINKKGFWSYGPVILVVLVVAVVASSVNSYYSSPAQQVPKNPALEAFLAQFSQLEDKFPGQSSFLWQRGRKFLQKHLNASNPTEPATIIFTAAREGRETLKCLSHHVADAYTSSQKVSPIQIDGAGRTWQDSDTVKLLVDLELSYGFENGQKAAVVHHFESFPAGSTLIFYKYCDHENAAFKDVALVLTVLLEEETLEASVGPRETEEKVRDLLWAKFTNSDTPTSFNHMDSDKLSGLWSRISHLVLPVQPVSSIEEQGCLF
Assay [6] is described as follows: optical density change of DRC41 E. coli – strain DRC41, OD650, 24 h, E. coli filamentation project, primary screen (AID 1093).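 Further: MC1000 strain lacking acrAB efflux and sulA so SOS filamentation is blocked; test concentration not given here.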 As to conditions: E. coli DRC41 growth, higher = more signal, called active from +8 up or from −8 down.
Assay [7] in a line: probe aLefty2 binding to arrayed compounds – biochemical, biotinylated probe, 635/667 nm fluorescence, primary screen (AID 1094).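 Further: score merges spot fluorescence near 667 nm with spot signal-to-noise ratio.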 Conditions: small-molecule microarray, higher = more signal.
The subject of assay [8] is Noggin (protein binding on small-molecule microarray). Briefly: small molecules binding Noggin protein – biochemical, 635/667 nm fluorescence, primary screen (AID 1095).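 Further: score merges 667 nm feature fluorescence with signal to noise over triplicate slides.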 As to conditions: 635 nm fluorescence, higher = more signal.
For assay [9], the target named is Neurogenic locus notch homolog protein 3 (Homo sapiens) (UniProt Q9UM47). Briefly: small molecules binding NOTCH3 protein – biochemical, 635/667 nm fluorescence, primary screen (AID 1096). As to conditions: small-molecule microarray, 635 nm fluorescence, higher = more signal.
Sequence of Neurogenic locus notch homolog protein 3 (Homo sapiens) (Q9UM47 whole entry, looked up): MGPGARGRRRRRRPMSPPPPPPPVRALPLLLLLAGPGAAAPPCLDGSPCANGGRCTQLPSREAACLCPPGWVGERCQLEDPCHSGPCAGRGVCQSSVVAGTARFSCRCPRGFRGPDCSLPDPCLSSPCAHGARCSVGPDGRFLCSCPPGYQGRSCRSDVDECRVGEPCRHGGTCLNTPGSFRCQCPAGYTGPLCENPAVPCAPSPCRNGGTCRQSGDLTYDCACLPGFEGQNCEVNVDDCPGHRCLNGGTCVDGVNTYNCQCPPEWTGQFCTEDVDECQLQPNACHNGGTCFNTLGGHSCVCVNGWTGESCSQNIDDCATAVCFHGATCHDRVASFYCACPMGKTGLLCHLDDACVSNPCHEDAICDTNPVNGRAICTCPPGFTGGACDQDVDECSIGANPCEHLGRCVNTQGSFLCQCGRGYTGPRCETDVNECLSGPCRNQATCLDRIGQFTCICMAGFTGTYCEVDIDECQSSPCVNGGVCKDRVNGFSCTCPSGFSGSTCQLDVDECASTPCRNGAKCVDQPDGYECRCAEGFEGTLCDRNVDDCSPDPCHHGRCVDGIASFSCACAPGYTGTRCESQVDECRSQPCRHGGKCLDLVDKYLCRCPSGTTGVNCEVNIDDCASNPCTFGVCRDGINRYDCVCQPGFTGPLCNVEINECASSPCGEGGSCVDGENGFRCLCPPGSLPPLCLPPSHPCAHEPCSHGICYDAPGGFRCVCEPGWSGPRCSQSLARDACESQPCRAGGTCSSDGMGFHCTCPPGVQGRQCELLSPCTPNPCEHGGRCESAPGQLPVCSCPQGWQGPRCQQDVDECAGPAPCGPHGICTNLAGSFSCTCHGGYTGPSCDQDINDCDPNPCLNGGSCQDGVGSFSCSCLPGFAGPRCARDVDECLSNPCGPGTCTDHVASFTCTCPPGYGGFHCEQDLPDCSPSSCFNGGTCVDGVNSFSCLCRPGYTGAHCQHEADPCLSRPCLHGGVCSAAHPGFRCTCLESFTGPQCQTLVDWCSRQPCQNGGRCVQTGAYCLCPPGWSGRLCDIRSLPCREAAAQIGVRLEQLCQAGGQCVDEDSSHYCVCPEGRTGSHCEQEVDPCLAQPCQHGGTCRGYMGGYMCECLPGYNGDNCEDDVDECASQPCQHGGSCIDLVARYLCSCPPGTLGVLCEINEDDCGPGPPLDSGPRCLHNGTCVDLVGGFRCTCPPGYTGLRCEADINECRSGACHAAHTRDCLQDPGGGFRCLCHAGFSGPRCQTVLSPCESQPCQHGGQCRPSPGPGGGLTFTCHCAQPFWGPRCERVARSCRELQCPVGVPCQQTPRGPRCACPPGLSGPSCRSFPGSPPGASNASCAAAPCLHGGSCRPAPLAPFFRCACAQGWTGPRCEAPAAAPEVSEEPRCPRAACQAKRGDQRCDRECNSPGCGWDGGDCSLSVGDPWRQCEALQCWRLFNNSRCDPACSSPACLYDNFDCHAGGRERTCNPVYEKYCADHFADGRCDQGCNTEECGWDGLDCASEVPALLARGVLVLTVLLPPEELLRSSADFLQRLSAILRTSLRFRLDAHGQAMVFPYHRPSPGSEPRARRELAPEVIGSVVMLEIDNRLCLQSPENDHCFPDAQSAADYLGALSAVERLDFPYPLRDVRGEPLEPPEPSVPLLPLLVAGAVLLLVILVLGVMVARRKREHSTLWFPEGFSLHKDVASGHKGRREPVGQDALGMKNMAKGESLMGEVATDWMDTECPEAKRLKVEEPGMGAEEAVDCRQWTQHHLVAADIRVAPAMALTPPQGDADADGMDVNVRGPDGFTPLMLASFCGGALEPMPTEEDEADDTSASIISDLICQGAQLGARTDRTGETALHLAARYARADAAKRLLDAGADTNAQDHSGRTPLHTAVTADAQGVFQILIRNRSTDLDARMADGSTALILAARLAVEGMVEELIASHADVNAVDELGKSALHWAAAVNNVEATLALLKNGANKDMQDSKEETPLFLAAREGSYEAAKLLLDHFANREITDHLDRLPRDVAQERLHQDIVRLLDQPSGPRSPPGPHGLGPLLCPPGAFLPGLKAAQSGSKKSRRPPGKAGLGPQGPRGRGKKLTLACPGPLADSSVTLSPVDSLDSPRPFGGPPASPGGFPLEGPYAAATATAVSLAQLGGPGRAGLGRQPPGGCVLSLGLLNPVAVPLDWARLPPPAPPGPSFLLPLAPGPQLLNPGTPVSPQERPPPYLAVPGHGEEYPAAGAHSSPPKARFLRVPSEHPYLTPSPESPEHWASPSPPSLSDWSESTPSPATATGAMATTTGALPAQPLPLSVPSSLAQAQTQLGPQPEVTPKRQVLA
Assay [10] is described as follows: probe aEGFR binding to arrayed compounds – biochemical, biotinylated probe, 635/667 nm fluorescence, primary screen (AID 1097).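 Further: probe is a biotinylated anti-EGFR antibody binding compounds printed on slides; score combines fluorescence near 667 nm and signal to noise of each spot.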 Conditions: small-molecule microarray, higher = more signal.
Assay [11] deals with Plasmodium falciparum Sir2 (PF13_0152, Sir2A). Put plainly: Plasmodium falciparum Sir2A binding compounds – biochemical, small-molecule microarray, 635 nm fluorescence, primary screen (AID 1098).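 Further: score merges spot fluorescence intensity with its signal-to-noise ratio.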 Conditions: fluorescence 635 nm, higher = more signal.
Assay [12] is described as follows: probe aDKK1 binding to arrayed compounds – biochemical, biotinylated probe, 635/667 nm fluorescence, primary screen (AID 1099).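 Further: score merges 667nm spot fluorescence with signal to noise across triplicate slides; reference of the scale not given here.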 Conditions: small-molecule microarray, higher = more signal.
Assay [13] is described as follows: probe aCHRDL2 binding to arrayed compounds – biochemical, biotinylated probe, 635/667 nm fluorescence, primary screen (AID 1100). Conditions: small-molecule microarray, higher = more signal.
Assay [14] in a line: change in splice reporter luminescence, either direction, cell-based, HEK293, spliceosome inhibition project, primary screen (AID 1101).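 Further: HEK293 cells carrying a splicing-competent luciferase reporter gene; test concentration not given here.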 Conditions: HEK293 splicing luciferase reporter, 24 h, higher = more signal, called active from +8 up or from −8 down.
The target of assay [15] is Fibroblast growth factor 10 (Homo sapiens) (UniProt O15520). Briefly: compounds binding fibroblast growth factor 10 – biochemical, small-molecule microarray, 635 nm fluorescence, primary screen (AID 1102). Conditions: FGF10 binding, fluorescence 635 nm, higher = more signal.
Sequence of Fibroblast growth factor 10 (Homo sapiens) (O15520 whole entry, looked up): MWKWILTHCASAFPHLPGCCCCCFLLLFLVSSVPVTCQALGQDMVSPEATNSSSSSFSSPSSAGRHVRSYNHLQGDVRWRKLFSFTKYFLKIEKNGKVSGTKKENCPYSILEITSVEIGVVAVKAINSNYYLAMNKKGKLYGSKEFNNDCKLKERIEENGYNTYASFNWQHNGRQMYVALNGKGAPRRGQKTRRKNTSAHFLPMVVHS
Assay [16] has as its system glycogen synthase kinase-3 (GSK3A per assay name; protocol says GSK3B). Briefly: compounds binding glycogen synthase kinase-3 – biochemical, small-molecule microarray, 635 nm fluorescence, GSK3A, primary screen (AID 1103). Further: the record names both GSK3A and GSK3B. Conditions: fluorescence 635 nm, higher = more signal.
Assay [17] deals with Epidermal growth factor receptor (Homo sapiens) (UniProt P00533). Put plainly: compounds binding epidermal growth factor receptor – biochemical, small-molecule microarray, 635 nm fluorescence, primary screen (AID 1104).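 Further: score merges 667 nm emission intensity with spot signal to noise over triplicate slides.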 Conditions: EGFR binding, higher = more signal.
Sequence of Epidermal growth factor receptor (Homo sapiens) (P00533 whole entry, looked up): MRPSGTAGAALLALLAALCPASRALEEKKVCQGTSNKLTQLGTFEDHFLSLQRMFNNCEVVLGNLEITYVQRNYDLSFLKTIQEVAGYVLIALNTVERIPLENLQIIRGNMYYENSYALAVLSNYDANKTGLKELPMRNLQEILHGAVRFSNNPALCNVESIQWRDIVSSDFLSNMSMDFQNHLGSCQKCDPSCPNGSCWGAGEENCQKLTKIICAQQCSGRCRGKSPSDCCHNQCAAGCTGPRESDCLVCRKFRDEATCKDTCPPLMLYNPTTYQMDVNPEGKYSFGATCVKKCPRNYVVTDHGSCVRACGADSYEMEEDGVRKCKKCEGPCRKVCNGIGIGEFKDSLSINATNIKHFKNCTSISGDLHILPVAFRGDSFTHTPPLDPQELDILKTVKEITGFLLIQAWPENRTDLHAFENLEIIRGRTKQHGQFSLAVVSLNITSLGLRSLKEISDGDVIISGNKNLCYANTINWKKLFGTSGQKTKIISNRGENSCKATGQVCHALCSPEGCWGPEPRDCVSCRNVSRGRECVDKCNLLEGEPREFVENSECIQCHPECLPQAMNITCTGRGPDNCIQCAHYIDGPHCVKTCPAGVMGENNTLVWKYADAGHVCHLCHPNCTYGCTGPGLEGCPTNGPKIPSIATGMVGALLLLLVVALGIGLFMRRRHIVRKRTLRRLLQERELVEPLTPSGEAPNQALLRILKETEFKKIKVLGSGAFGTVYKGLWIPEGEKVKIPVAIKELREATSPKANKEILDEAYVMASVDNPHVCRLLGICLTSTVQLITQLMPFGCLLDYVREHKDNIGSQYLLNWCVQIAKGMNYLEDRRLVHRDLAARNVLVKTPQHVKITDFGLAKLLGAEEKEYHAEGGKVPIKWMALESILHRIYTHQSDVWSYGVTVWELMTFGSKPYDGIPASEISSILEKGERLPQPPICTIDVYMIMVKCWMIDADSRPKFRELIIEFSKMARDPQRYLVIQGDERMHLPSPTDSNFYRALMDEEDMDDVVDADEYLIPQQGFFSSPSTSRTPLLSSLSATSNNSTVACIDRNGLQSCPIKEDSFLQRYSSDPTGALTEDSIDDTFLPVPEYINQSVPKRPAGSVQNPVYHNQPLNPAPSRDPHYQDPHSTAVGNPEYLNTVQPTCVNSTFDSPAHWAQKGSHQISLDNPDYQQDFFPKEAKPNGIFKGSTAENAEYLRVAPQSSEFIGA
The target of assay [18] is Follistatin-related protein 3 (Homo sapiens) (UniProt O95633). Put plainly: compounds binding follistatin-related protein 3 – biochemical, small-molecule microarray, 635 nm fluorescence, primary screen (AID 1105).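 Further: score merges emission near 667 nm and signal to noise per printed spot across three slides.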 Conditions: FSTL3 binding, higher = more signal.
Sequence of Follistatin-related protein 3 (Homo sapiens) (O95633 whole entry, looked up): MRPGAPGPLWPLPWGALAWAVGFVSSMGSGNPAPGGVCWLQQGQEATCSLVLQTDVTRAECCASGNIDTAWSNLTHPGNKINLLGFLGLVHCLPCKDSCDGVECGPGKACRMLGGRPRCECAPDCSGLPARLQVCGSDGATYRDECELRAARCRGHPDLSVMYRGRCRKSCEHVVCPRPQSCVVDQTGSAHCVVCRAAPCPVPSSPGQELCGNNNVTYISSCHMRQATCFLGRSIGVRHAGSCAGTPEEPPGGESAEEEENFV
Assay [19] deals with Dickkopf-related protein 1 (Homo sapiens) (UniProt O94907). Briefly: small molecules binding DKK1 protein – biochemical, small-molecule microarray, 635 nm fluorescence scan, primary screen (AID 1106).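 Further: score merges emission near 667 nm with signal to noise over three replicate slides.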 As to conditions: higher = more signal.
Sequence of Dickkopf-related protein 1 (Homo sapiens) (O94907 whole entry, looked up): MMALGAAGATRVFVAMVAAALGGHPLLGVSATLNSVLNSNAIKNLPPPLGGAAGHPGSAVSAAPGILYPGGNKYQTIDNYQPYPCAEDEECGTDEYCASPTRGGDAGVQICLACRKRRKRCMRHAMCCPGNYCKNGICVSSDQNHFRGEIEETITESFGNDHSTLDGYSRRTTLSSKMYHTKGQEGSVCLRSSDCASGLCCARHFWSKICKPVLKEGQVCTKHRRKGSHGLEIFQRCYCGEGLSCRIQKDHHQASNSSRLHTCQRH
The subject of assay [20] is Inhibin beta A chain (activin A). Briefly: small molecules binding activin A – biochemical, small-molecule microarray, 635 nm fluorescence scan, primary screen (AID 1107).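 Further: mouse activin A protein probed at 4.33 µg/mL on printed slides; score merges bound-protein fluorescence near 667 nm with spot signal-to-noise.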 Conditions: INHBA, higher = more signal.

On to `COc1cc(NN2C(C(O)c3ccc(N(C)C)cc3)C=CC3C(=O)N(c4ccccc4)C(=O)C32)cc(OC)c1OC` (stereo not given), for which the composite z-score was 0.824 in assay [1]; 1.4 in assay [5]; 0.473 in [7]; -0.308 in [8]; 0.544 in assay [9]; 0.0955 in [10]. Besides, the composite z-score in [11] is 0.101; in [12], 1.16; in assay [13], 1.13; in assay [15] it was 0.513; in [16], 0.765; in [17], -0.038. Also, the composite z-score in assay [18] is 0.455; in assay [19], -0.335; in assay [20], 1.67. For the same molecule, the z-score was 0.146 (inactive) in assay [2]; -0.424 (inactive) in assay [3]; -0.363 (inactive) in assay [4]; -1.58 (inactive) in assay [6]; -0.859 (inactive) in assay [14].

For `CC1CC/C=C\[C@H]2OC34C=CCN(C(C)(C)C)C(=O)[C@H]3N(CCCCCO)C(=O)[C@@H]4C2C(=O)O1` (stereo not given in full), the composite z-score is -0.187 in assay [1]; -0.0626 in assay [5]; -0.261 in assay [7]; -0.673 in assay [8]; -0.284 in [9]; -0.262 in assay [10]. Besides, the composite z-score in assay [11] is 0.261; in assay [12] it was -0.27; in assay [13] it was 0.2; in assay [15], -0.899; in assay [16] it was -0.696; in [17], -1.08. The values for the composite z-score in assay [18], in assay [19] and in assay [20] were -0.852, -1.16 and 0.0607, respectively. Besides, the z-score is -0.0244 (inactive) in assay [2]; 0.531 (inactive) in assay [3]; -0.615 (inactive) in assay [4]; -0.129 (inactive) in [6]; -0.0565 (inactive) in [14].

For `CCCC[C@@H](O)C1=C(COc2ccccc2)C[C@H]2C(=O)N(Cc3ccccc3)C(=O)[C@H]2[C@H]1CO`, the composite z-score in [1] was 0.287; in assay [5] it was 0.492; in assay [7] it was -0.0907; in [8], 0.517; in assay [9] it was 0.323; in assay [10] it was -0.0828. The composite z-score in assay [11] is 0.146; in assay [12], -0.302; in assay [13], -0.195; in [15], 0.574; in [16], -0.0802; in [17], 0.357. Further, the figures for the composite z-score in assay [18], in assay [19] and in [20] were 0.78, 0.638 and 0.526, respectively. In addition, the z-score in assay [2] is 0.298 (inactive); in [3] it was -0.336 (inactive); in assay [4], 0.361 (inactive); in [6], 0.672 (inactive); in [14], -0.249 (inactive).

As to `COC(=O)C1=CC(CCCO)=CC(c2ccc(CN3CCCC3)cc2)N(Cc2cccc(OC(F)(F)F)c2)C=C1C(=O)OC` (stereo not given), the composite z-score in [1] is 1.44; in [5], 3.31; in [7] it was 0.373; in assay [8] it was -0.116; in [9], 0.888; in assay [10] it was -0.0418. Further, the composite z-score was 1.26 in assay [11]; 0.752 in assay [12]; 0.82 in assay [13]; 0.641 in [15]; 0.68 in assay [16]; 0.121 in [17]. Moreover, the figures for the composite z-score in [18], in [19] and in assay [20] were 0.637, -0.271 and 0.976, respectively. For the same molecule, the z-score in [2] was -1.22 (inactive); in assay [3], -9.89 (active); in assay [4], -1.11 (inactive); in [6], -2.59 (inactive); in assay [14], -0.656 (inactive).

Turning to `NCCCCCCNC(=O)[C@@H]1C[C@@H]2C(=O)N[C@@H](CCCCN)C(=O)N2[C@@H]1c1ccc(O)cc1`, the composite z-score in [1] worked out at 1.44; in [5], 2.47; in assay [7], 0.362; in assay [8], 0.367; in assay [9], 0.549; in assay [10] it was 0.217. For the same molecule, the composite z-score was 1.32 in assay [11]; 0.13 in assay [12]; 0.462 in [13]; 0.523 in [15]; 0.456 in assay [16]; 0.456 in assay [17]. Besides, the values for the composite z-score in assay [18], in assay [19] and in assay [20] were 0.27, 1.16 and 0.899, respectively. The z-score in [2] is -0.171 (inactive); in [3], 0.142 (inactive); in [4] it was -1.38 (inactive); in assay [6] it was 0.445 (inactive); in assay [14], -1.48 (inactive).
